This note sets out measurements from PubChem BioAssay (Tox21).

Several values for one entry are separate records, joined by “and”; a condition that tells them apart may be missing. Equal values may be shown once. Unmarked numbers belong to inactive results. Records with an inconclusive call do not appear. Activity calls are given as the source filed them. Unless noted, calls follow the shape of the dose curve; as a rule, active = well fitted curve in the direction sought with a large enough effect in the repeat runs; inconclusive = weak or mixed curves; inactive = no such curve, though single readings can be large; an effect the other way counts as inactive or inconclusive.

Assay [1] in a line: A CellTox Green Cytotoxicity Assay to monitor cytotoxicity in HepG2 cells - 8 hour (AID 1224890). Also: nearly all actives have a fitted effect of over 45% in size. Also: potency is read from the fitted curve at half-maximal effect. To be noted: CellTox Green fluorescence; series mostly up to 76.8 µM. In a few lines: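 Using 1536-well format, dye-containing HepG2 suspension was seeded, allowed 5 h at 37 C/5% CO2, dosed by pintool with compounds, positive and negative controls, and imaged for fluorescence across 40 h.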

A short description of assay [2]: qHTS assay to identify small molecule antagonists of the estrogen receptor alpha (ER-alpha) signaling pathway using the BG1 cell line in the presence of 0.1 nM 17-beta-estradiol - cell viability counter screen (AID 1259241). Also: nearly all actives have a fitted effect of over 40% in size. To be noted: VM7Luc4E2 (BG1) viability, CellTiter-Fluor protease, 22 h, 0.1 nM estradiol agonist added; series mostly up to 92.4 µM. In a few lines: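 Measures cytotoxicity alongside the ER-alpha antagonist readout: VM7Luc4E2 cells, charcoal-stripped serum, 0.1 nM 17beta-estradiol final, 22 hr compound incubation at 37C, CellTiter-Fluor fluorescence.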
On the technique in general: In qHTS, concentration-response curves come from the screen itself.

Assay [3] in a line: qHTS assay to identify small molecule antagonists of the androgen receptor (AR) signaling pathway using the MDA cell line in the presence of 0.5 nM R1881 - cell viability counter screen (AID 1259242). Also: nearly all actives have a fitted effect of over 45% in size. To be noted: MDA-kb2 viability, CellTiter-Fluor protease fluorescence, 16 h; series mostly up to 92.4 µM. In a few lines:
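Viability of MDA-kb2 cells was multiplexed with the luciferase AR readout; after 16 hr with compounds and R1881 at 0.5 nM final, CellTiter-Fluor fluorescence was recorded.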

For assay [4], the target named is Estrogen receptor (Homo sapiens) (UniProt P03372). Description: qHTS assay to identify small molecule antagonists of the estrogen receptor alpha (ER-alpha) signaling pathway using the BG1 cell line in the presence of 0.1 nM 17-beta-estradiol (AID 1259244). Also: nearly all actives have a fitted effect of over 50% in size. As to conditions: VM7Luc4E2 (BG1) ERE-luciferase, antagonist mode, 0.1 nM E2, 22 h; series mostly up to 92.4 µM. In a few lines: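 Estradiol at 0.1 nM (final) stimulates the endogenous ER-alpha of VM7Luc4E2 cells carrying an ERE-driven luciferase; compounds are co-incubated 22 h at 37C and luciferase output quantified by luminescence.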

A short description of assay [5]: qHTS assay to identify small molecule phospholipidosis (PLD) inducers (AID 1259344; active = well fitted curve in the direction sought with a large enough effect; an effect the other way counts as inactive or inconclusive). To be noted: HepG2 phospholipidosis, LipidTOX Red imaging, 24 h; series mostly up to 38.3 µM. Summed up: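 Phospholipidosis is scored by imaging LipidTOX-stained pits in HepG2 cells exposed to compound for 24 h at 37 C; pit counts and integrated intensities per well and per cell serve as outputs.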

Assay [6] in a line: qHTS assay to identify small molecule HDAC inhibitors (AID 1259364).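 Also: wild-type HCT-116 cells with endogenous class I/II HDAC activity; top concentration of the series differs between compounds; nearly all actives have a fitted effect of over 45% in size.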 As to conditions: HCT-116 HDAC-Glo I/II luminescence, 2 h; series mostly up to 92.4 µM. Summed up:
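Read-out: luminescence of HDAC-Glo I/II reagent, 30 min RT, reflecting class I/II deacetylase activity in whole HCT-116 cells pre-exposed 2 h to DMSO-dissolved compounds.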

Assay [7] is described as follows: qHTS assay to identify small molecule HDAC inhibitors - cell viability counter screen (AID 1259365). Also: nearly all actives have a fitted effect of over 50% in size. As to conditions: HCT-116 viability, CellTiter-Glo ATP luminescence, 2 h; series mostly up to 92.4 µM. Summed up: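 Following a 2hr exposure of overnight-plated wild-type HCT-116 cells to DMSO-delivered compounds, CellTiter-Glo was added and luminescence recorded after 30min at room temperature.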

A short description of assay [8]: qHTS assay to identify small molecule agonists of the sonic hedgehog signaling (Shh) pathway - cell viability counter screen (AID 1259366). Also: nearly all actives have a fitted effect of over 50% in size. As to conditions: NIH/3T3 Gli1-Luc viability, CellTiter-Fluor, 24 h; series mostly up to 92.4 µM. Summed up: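 After a 4hr attachment at 37C, NIH/3T3 cells bearing an integrated Gli1-driven luciferase reporter were dosed with compounds. Treatment lasted 24hr, with the final hour including CellTiter-Fluor for a fluorescence viability measurement.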

Assay [9] in a line: qHTS assay to identify small molecule antagonists of the sonic hedgehog signaling (Shh) pathway - cell viability counter screen (AID 1259367). Also: nearly all actives have a fitted effect of over 55% in size. To be noted: NIH/3T3 Gli1-Luc viability, CellTiter-Fluor, 24 h; series mostly up to 42.5 µM. Summed up: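 Cells: 3T3 Gli1-Luc, 2,000/well, 4 hr pre-incubation. Compounds in DMSO, then conditioned medium. Incubation 24 hr, 37C, 5% CO2. CellTiter-Fluor at 23 hr, 1 hr, fluorescence.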

Assay [10] concerns the target Androgen receptor (Homo sapiens) (UniProt P10275). Description: qHTS assay to identify small molecule antagonists of the androgen receptor (AR) signaling pathway using the MDA cell line in the presence of 0.5 nM R1881 (AID 1259243). Also: nearly all actives have a fitted effect of over 50% in size. Also: potency is read from the fitted curve at half-maximal effect. To be noted: MDA-kb2 MMTV-luciferase, R1881 0.5 nM, 16 h; series mostly up to 42.5 µM. In a few lines: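 Reporter cells cultured without CO2 receive test chemicals, then 0.5 nM R1881 final; after 16 hr at 37C, ONE-Glo is added and light output recorded.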
% is scaled to controls: 0 for no effect and ±100 for the full control effect.

Androgen receptor (Homo sapiens), sequence (P10275 whole entry, looked up): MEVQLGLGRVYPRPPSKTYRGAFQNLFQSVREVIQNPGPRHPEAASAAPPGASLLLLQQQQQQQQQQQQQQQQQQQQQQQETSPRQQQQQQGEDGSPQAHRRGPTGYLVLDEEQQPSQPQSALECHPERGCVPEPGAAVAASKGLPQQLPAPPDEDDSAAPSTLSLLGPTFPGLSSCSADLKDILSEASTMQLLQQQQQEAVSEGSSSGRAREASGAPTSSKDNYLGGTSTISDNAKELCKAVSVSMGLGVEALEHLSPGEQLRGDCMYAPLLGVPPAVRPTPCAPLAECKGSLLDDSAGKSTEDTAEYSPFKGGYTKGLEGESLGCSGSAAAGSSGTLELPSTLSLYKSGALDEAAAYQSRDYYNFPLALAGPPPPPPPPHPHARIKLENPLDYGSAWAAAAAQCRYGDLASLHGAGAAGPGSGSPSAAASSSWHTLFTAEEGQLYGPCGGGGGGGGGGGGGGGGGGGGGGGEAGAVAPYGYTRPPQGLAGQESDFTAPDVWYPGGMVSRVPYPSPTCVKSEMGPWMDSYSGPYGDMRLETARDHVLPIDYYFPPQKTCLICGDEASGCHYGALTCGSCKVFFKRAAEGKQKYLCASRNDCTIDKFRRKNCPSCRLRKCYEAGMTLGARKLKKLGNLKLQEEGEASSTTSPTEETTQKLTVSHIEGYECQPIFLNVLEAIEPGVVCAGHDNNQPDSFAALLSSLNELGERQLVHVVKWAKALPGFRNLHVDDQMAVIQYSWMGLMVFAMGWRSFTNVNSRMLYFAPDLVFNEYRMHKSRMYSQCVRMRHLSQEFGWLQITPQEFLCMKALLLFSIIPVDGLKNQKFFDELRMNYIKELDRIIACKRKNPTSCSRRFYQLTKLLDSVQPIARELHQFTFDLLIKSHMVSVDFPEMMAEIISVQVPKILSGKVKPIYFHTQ
Estrogen receptor (Homo sapiens), sequence (P03372 whole entry, looked up): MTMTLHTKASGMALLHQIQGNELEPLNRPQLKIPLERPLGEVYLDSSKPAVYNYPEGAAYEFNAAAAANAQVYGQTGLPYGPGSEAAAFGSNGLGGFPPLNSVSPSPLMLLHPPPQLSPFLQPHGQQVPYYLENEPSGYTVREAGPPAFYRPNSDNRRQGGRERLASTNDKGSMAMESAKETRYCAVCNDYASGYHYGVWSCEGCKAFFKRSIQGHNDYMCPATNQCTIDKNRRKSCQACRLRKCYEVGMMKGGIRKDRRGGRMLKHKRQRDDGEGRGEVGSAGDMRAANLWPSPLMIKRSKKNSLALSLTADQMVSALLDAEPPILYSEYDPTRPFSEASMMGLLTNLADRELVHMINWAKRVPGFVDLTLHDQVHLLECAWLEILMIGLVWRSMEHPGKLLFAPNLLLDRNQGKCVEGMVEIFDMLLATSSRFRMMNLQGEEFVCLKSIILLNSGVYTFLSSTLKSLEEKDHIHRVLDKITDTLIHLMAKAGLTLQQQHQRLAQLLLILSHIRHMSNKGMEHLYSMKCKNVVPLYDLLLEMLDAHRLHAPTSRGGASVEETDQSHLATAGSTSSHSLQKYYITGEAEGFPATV

On to `Cc1cccc(C)c1NC(=O)C(C)N` (configuration not stated), for which the Potency in [1] was 21.3 µM (active). The outcome in assay [2], in [4] and in [7] was inactive. The Potency result in assay [3], in [5], in assay [6], in assay [8] and in [9] was “inactive” in each case.

As for `Nc1ccc(S(=O)(=O)Nc2ccnn2-c2ccccc2)cc1`, the cytotoxicity increase in [1] was 0.943% [at 15.8 µM]. In addition, the activity change, negative = cytotoxicity in assay [2] is 0.0467% [at 19 µM]; in assay [7], 2.68% [at 19 µM]. Also, the figures for the viability change, negative = cytotoxic in assay [3] and in [8] were 0.287% [at 19 µM] and 10.6% [at 19 µM], respectively. The activity change, negative = inhibition in assay [4] was 0.724% [at 19 µM]; in [6], -2.22% [at 19 µM]. The Potency result in [5] and in assay [9] was “inactive” in each case.

Turning to `Cc1cccn2c(=O)c(-c3nnn[nH]3)cnc12`, the cytotoxicity increase in [1] is 3.76% [at 15.8 µM]. Further, the results for the activity change, negative = cytotoxicity in [2] and in assay [7] were 2.88% [at 19 µM] and -4.27% [at 19 µM], respectively. For the same compound, the figures for the viability change, negative = cytotoxic in [3] and in [8] were 3.32% [at 19 µM] and 4.51% [at 19 µM], respectively. Further, the activity change, negative = inhibition in [4] was 3.45% [at 19 µM]; in assay [6], -1.21% [at 19 µM]. The Potency entry in [5] and in [9] was “inactive” throughout.

In the case of `C=C(C)C(=O)OCCCCCCCC(C)C`, the Potency entry in assay [1], in assay [3], in assay [10] and in [6] was “inactive” each time. For the same compound, the outcome in assay [2], in assay [4] and in [7] was inactive.

Consider `O=C1CC2CC1C1CCCC21` (configuration not stated), for which the Potency entry in [1], in [3], in [10], in assay [6], in assay [8] and in assay [9] was “inactive” each time. Further, the result in assay [2], in assay [4] and in assay [7] was inactive.

For `CN1CC(=O)NC1=N`, the Potency entry in [1], in assay [3], in assay [10], in assay [5], in [6] and in assay [8] was “inactive” in each case. In [9], the Potency result was “inactive”. Besides, the outcome in assay [2] and in assay [7] was inactive.

In the case of `O=C1NC(=O)[C@@]2(CCOc3ccc(F)cc32)N1`, the Potency entry in [1], in assay [3], in [5], in assay [6], in [8] and in assay [9] was “inactive” in each case. Besides, the outcome in assay [2], in [4] and in assay [7] was inactive.

Regarding `CS(=O)(=O)O`, the Potency entry in assay [1], in assay [3], in assay [10], in assay [6] and in assay [9] was “inactive” each time. In addition, the result in [2], in assay [4] and in assay [7] was inactive.

Turning to `CCN(CC)CCNC(=O)c1cc(S(C)(=O)=O)ccc1OC`, the Potency result in assay [1], in assay [3], in [5], in assay [6], in assay [8] and in assay [9] was “inactive” in each case. For the same compound, the result in [2], in assay [4] and in [7] was inactive.

In the case of `O=c1cc(-c2ccccc2)oc2ccccc12`, the Potency entry in assay [1], in assay [3], in assay [8] and in [9] was “inactive” each time. Besides, the result in assay [2], in assay [4] and in assay [7] was inactive. Further, in [10], the Potency was 7.7 µM (active) and 3.83 µM (active). In addition, the PLD induction in assay [5] is -2.02% [at 3.15 µM].

As to `Cc1cnc(NS(=O)(=O)c2ccc(N)cc2)nc1`, the Potency entry in assay [1], in assay [3], in assay [10], in assay [6], in assay [8] and in [9] was “inactive” in each case. In addition, the result in assay [2], in assay [4] and in [7] was inactive.

On to `O=C(O)COc1nn(Cc2ccccc2)c2ccccc12`, for which the Potency entry in assay [1], in [3], in assay [10], in assay [5], in assay [6] and in [8] was “inactive” each time. Besides, the Potency entry in assay [9] is “inactive”. For the same compound, the outcome in assay [2], in [4] and in assay [7] was inactive.

Regarding `CCCCCCOC(=O)CCCCC(=O)OCCCCCC`, the Potency entry in assay [1], in assay [3], in assay [6], in [8] and in assay [9] was “inactive” in each case. Besides, the result in [2], in assay [4] and in assay [7] was inactive.

Regarding `CCCCCOC(=O)CCCCC`, the Potency entry in assay [1], in assay [3], in [6], in assay [8] and in assay [9] was “inactive” throughout. The outcome in assay [2], in assay [4] and in [7] was inactive.

With `O=C1OC(=O)C2CCCCC12` (configuration not stated), the Potency result in assay [1], in assay [3], in [6], in assay [8] and in [9] was “inactive” each time. In addition, the outcome in assay [2], in [4] and in assay [7] was inactive.

In the case of `N=C(N)c1ccc(OCCCOc2ccc(C(=N)N)cc2)cc1`, the Potency entry in [1], in [3], in assay [6] and in assay [9] was “inactive” in each case. Moreover, the outcome in assay [2], in assay [4] and in assay [7] was inactive. For the same compound, the PLD induction in assay [5] is -2.77% [at 0.306 µM].

Take `C1CN(CCOCCN2CCOCC2)CCO1`: the Potency result in [1], in [3], in assay [6], in assay [8] and in assay [9] was “inactive” each time. The outcome in assay [2], in assay [4] and in assay [7] was inactive.

As to `O=C(O)Cc1ccc(CCNS(=O)(=O)c2ccc(Cl)cc2)cc1`, the Potency entry in assay [1], in [3], in assay [5], in assay [6] and in assay [9] was “inactive” in each case. The outcome in [2], in [4] and in assay [7] was inactive.

As to `CC(=O)c1ccccc1O`, the Potency entry in assay [1], in assay [3], in [6], in assay [8] and in assay [9] was “inactive” in each case. Moreover, the result in assay [2], in assay [4] and in assay [7] was inactive.

As to `c1cnc(N2CCN(Cc3ccc4c(c3)OCO4)CC2)nc1`, the Potency result in assay [1], in assay [3], in [5], in [6] and in assay [9] was “inactive” in each case. In addition, the result in assay [2], in [4] and in assay [7] was inactive.

In the case of `Cc1nc2c([nH]1)c(=O)n(C)c(=O)n2Cc1ccco1`, the Potency result in assay [1], in [3], in [5], in [8] and in [9] was “inactive” each time. For the same compound, the outcome in assay [2], in [4] and in assay [7] was inactive.

As to `O=C1CCCN1C1CCCCC1`, the Potency result in [1], in [3], in assay [6], in [8] and in assay [9] was “inactive” throughout. Besides, the result in assay [2], in assay [4] and in [7] was inactive.

Take `CCCCCCCCCCCCCCCCC`: the Potency entry in assay [1], in [3], in [6], in assay [8] and in assay [9] was “inactive” in each case. Also, the result in assay [2], in [4] and in assay [7] was inactive.

For `CCC=O`, the Potency entry in assay [1], in [3], in [6], in assay [8] and in assay [9] was “inactive” each time. Further, the outcome in assay [2], in assay [4] and in [7] was inactive.
